# Earlier results in PubChem BioAssay AID977610.
# The campaign covered roughly 3,600 compounds. About 3,600 (100%) were called active. Cut-off not given; nearly all actives show Ki up to about 18000 µM. The set was probably picked from earlier hits. This is one part of the list. Where a SMILES comes first, the peptide text is derived from it. Non-standard residues stand in square brackets, D forms with d. Square brackets hold non-standard residues; d marks the D form. Residues, ends and D or L forms follow the SMILES beside them. Peptide text beside a SMILES is read from it. [ ]: non-standard residue; d: D form. Orn(CH(NH2)2) = NC(N)NCCC[C@H](N)C(=O)O; Ahx = NCCCCCC(=O)O
# Assay: PubChem AID 977610
# Conditions: PDB protein-ligand complexes, literature Ki
compound,measurement,setting,value
CC(C)C[C@H](NC(=O)[C@H](CC(C)C)NC(=O)[C@H](Cc1cnc[nH]1)NC(=O)[C@H](CCCNC(N)N)NC(=O)[C@H](CC(C)C)NC(=O)[C@H](CC(C)C)NC(=O)[C@H](CC(C)C)NC(=O)[C@@H]1CCCN1C(=O)[C@H](Cc1cnc[nH]1)NC(=O)[C@@H](N)CCCNC(N)N)C(=O)N[C@@H](CCC(N)=O)C(=O)N[C@@H](CC(N)=O)C(=O)O (H-[Orn(CH(NH2)2)]HPLLL[Orn(CH(NH2)2)]HLLQN-OH),Ki,"protein: Estrogen receptor beta, PDB entry 4j24",0.05 µM (active)
CC(C)C[C@H](NC(=O)[C@H](CS)NC(=O)[C@@H]1CCCN1C(=O)[C@@H](NC(=O)[C@@H]1CCCN1C(=O)[C@@H]1CCCN1C(=O)[C@H](CS)NC(=O)[C@H](Cc1ccc(O)cc1)NC(=O)[C@H](CC(N)=O)NC(=O)[C@@H](NC(=O)[C@H](CCC(N)=O)NC(=O)[C@H](CS)NC(=O)CN)C(C)C)C(C)C)C(N)=O (H-GCQVNYCPPVPCL-NH2),Ki,"protein: urokinase-type plasminogen activator (uPA), PDB entry 4mny",1.96 µM (active)
O=C(NCC1(C2NC(c3ccccc3)=CS2)CCOCC1)c1cccc(-c2noc(C(F)(F)F)n2)c1 (centres undefined),Ki,"protein: HISTONE DEACETYLASE 7, PDB entry 3znr",0.036 µM (active)
O=C(O)c1ccccc1Nc1cccc(Nc2ccccc2C(=O)O)c1C(=O)O,Ki,"protein: Anthranilate phosphoribosyltransferase, PDB entry 4m0r",6.2 µM (active)
O=C(O)c1ccccc1C(=O)O,Ki,"protein: Nicotinate-nucleotide pyrophosphorylase [carboxylating], PDB entry 4kww",2.8 µM (active)
O=C(O)c1ccccc1Nc1ccccc1C(=O)O,Ki,"protein: Anthranilate phosphoribosyltransferase, PDB entry 4ij1",4 µM (active)
Cc1ccc(Nc2ccccc2C(=O)O)c(C(=O)O)c1,Ki,"protein: Anthranilate phosphoribosyltransferase, PDB entry 4gkm",6.8 µM (active)
Cc1ccc(C(=O)O)c(Nc2c(C)cccc2C(=O)O)c1,Ki,"protein: anthranilate phosphoribosyltransferase (AnPRT; trpD), PDB entry 4giu",4.7 µM (active)
NC(=O)SCC(=O)Nc1ccccc1C(=O)O,Ki,"protein: Human cathepsin K mutant C25S, PDB entry 4leg",28 µM (active)
Nc1ccn([C@@H]2O[C@H](CO)[C@@H](O)[C@H]2O[P+](O)(O)O)c(=O)n1,Ki,"protein: Bos taurus ribonuclease A, PDB entry 1jvu",7 µM (active)
Nc1ccn([C@@H]2O[C@H](CO[P+](O)(O)O)[C@@H](O)[C@H]2O)c(=O)n1,Ki,"protein: Bos taurus ribonuclease A, PDB entry 1rnm",844 µM (active)
Nc1ccn([C@@H]2O[C@H](CO)[C@@H](O[P+](O)(O)O)[C@H]2O)c(=O)n1,Ki,"protein: Bos taurus ribonuclease A, PDB entry 1rpf",103 µM (active)
Cc1cc(C)c(/C=N/NC(=O)[C@@H](N)Cc2c[nH]c3ccccc23)c(C)c1,Ki,"protein: Endothiapepsin, PDB entry 4kup",6 µM (active)
Cc1nn(C)c(C)c1Cc1nnc(-c2sc3ccccc3c2OC2CCNCC2)o1,Ki,"protein: Plasmodium vivax N-myristoyltransferase, PDB entry 2yne",0.0027 µM (active)
H-SRWPTTRL-OH,Ki,"protein: CFTR Associated Ligand (CAL) PDZ domain, PDB entry 4k76",4.5 µM (active)
CC[C@H](C)[C@H](NC(=O)[C@H](CO)NC(=O)[C@@H](NC(=O)[C@@H]1CCCN1C(=O)[C@H](Cc1c[nH]c2ccccc12)NC(=O)[C@H](CCCNC(N)N)NC(=O)[C@@H](N)CO)[C@@H](C)O)C(=O)N[C@@H](CC(C)C)C(=O)O (H-S[Orn(CH(NH2)2)]WPTSIL-OH),Ki,"protein: Tax1-binding protein 3, PDB entry 4e3b",0.9 µM (active)
CC[C@H](C)[C@H](NC(=O)[C@@H]1CCCN1C(=O)[C@H](CC(=O)O)NC(=O)[C@H](CC(C)C)NC(=O)[C@H](C)NC(=O)[C@@H](N)Cc1c[nH]c2ccccc12)C(=O)N[C@@H](C)C(=O)NCC(=O)N[C@@H](CCCCN)C(=O)N[C@@H](Cc1c[nH]c2ccccc12)C(=O)N[C@@H](CO)C(=O)N[C@@H](CCCNC(N)N)C(=O)O (H-WALDPIAGKWS[Orn(CH(NH2)2)]-OH),Ki,"protein: Acyl-[acyl-carrier-protein]--UDP-N-acetylglucosamine O-acyltransferase, PDB entry 2aq9",0.05 µM (active)
CC[C@H](C)[C@H](NC(=O)[C@H](CO)NC(=O)[C@@H](NC(=O)[C@@H]1CCCN1C(=O)[C@H](Cc1c[nH]c2ccccc12)NC(=O)[C@@H](N)CCCNC(N)N)[C@@H](C)O)C(=O)N[C@@H](CC(C)C)C(=O)O (H-[Orn(CH(NH2)2)]WPTSIL-OH),Ki,"protein: Golgi-associated PDZ and coiled-coil motif-containing protein, PDB entry 4e35",24 µM (active)
H-GGGGGGAVPGSWPW-OH,Ki,"protein: Chymotrypsinogen A, PDB entry 1oxg",2.7e-05 µM (active)
CSCC[C@H](NC(C)=O)C(=O)N[C@@H](Cc1c[nH]c2ccccc12)C(=O)N[C@@H](CC(=O)O)C(=O)N[C@@H](Cc1ccccc1)C(=O)N[C@@H](CC(=O)O)C(=O)N[C@@H](CC(=O)O)C(=O)NCCCCCC(=O)N[C@@H](CCSC)C(=O)N1CCC[C@H]1C(=O)N1CCC[C@H]1C(=O)N[C@@H](C)C(=O)N[C@@H](CC(=O)O)C(=O)N[C@@H](CCC(=O)O)C(=O)N[C@@H](CC(=O)O)C(=O)N[C@@H](Cc1ccc(O)cc1)C(=O)N[C@@H](CO)C(=O)N1CCC[C@H]1C(N)=O (Ac-MWDFDD[Ahx]MPPADEDYSP-NH2),Ki,"protein: interleukin-8(IL-8), PDB entry 1ilq",13 µM (active)
CC[C@H](C)[C@H](NC(=O)[C@H](CCCNC(N)N)NC(=O)CNC(=O)[C@@H](NC(=O)[C@@H](NC(=O)[C@@H](NC(=O)[C@@H](NC(=O)[C@H](CO)NC(=O)CN)C(C)C)C(C)C)[C@@H](C)CC)C(C)C)C(=O)N[C@H](C(=O)N[C@@H](CC(C)C)C(=O)N[C@@H](CO)C(=O)O)[C@@H](C)CC (H-GSVVIVG[Orn(CH(NH2)2)]IILS-OH),Ki,"protein: HCV NS3 protease, PDB entry 1dxp",0.027 µM (active)
CCC(CC)O[C@@H]1CC(C(=O)O)=C[C@H](n2cc(C(C)(C)O)nn2)[C@H]1NC(C)=O,Ki,"protein: Neuraminidase, PDB entry 4ks5",0.13 µM (active)
CCC(CC)O[C@@H]1CC(C(=O)O)=C[C@H](n2cc([C@H](O)CC)nn2)[C@H]1NC(C)=O,Ki,"protein: Neuraminidase, PDB entry 4ks4",0.072 µM (active)
CCC(CC)O[C@@H]1CC(C(=O)O)=C[C@H](n2cc(CCCO)nn2)[C@H]1NC(C)=O,Ki,"protein: Neuraminidase, PDB entry 4ks3",0.43 µM (active)
CCn1c(O)cc(=O)n(CC)c1=S,Ki,"protein: AmpC beta-lactamase, PDB entry 4kz8",1600 µM (active)
O=C(O)c1ccc(CCNS(=O)(=O)c2ccsc2C(=O)O)cc1,Ki,"protein: AmpC beta-lactamase from E. coli, PDB entry 4jxv",31 µM (active)
O=C(O)C(=O)CO,Ki,PDB entry 4mfe,5400 µM (active)
CC(C)C[C@H](N)C(=O)N[C@@H](CS)C(=O)N[C@@H](CO)C(=O)N[C@@H](CC(=O)O)C(=O)N[C@@H](CCCN=C(N)N)C(=O)NCC(=O)N[C@@H](CS)C(=O)N[C@@H](CCC(=O)O)C(=O)N[C@@H](CC(N)=O)C(=O)N[C@@H](CCCN=C(N)N)C(=O)N[C@@H](Cc1c[nH]c2ccccc12)C(=O)N[C@@H](CS)C(=O)N[C@@H](CCCCN)C(N)=O (H-LCSDRGCENRWCK-NH2),Ki,"protein: urokinase-type plasminogen activator (uPA), PDB entry 4mnx",17.7 µM (active)
NCCCC[C@H](NC(=O)[C@H](CCCN=C(N)N)NC(=O)[C@H](CC(N)=O)NC(=O)[C@H](CCC(=O)O)NC(=O)[C@H](CS)NC(=O)CNC(=O)[C@H](CCCN=C(N)N)NC(=O)[C@H](CC(=O)O)NC(=O)[C@H](Cc1c[nH]c2ccccc12)NC(=O)[C@H](CS)NC(=O)[C@@H](N)CCC(N)=O)C(=O)N[C@@H](CS)C(=O)N[C@@H](CC(N)=O)C(N)=O (H-QCWDRGCENRKCN-NH2),Ki,"protein: urokinase-type plasminogen activator (uPA), PDB entry 4mnw",1.72 µM (active)
